System: HCoV-229E
Set-up: species or system Huh-7
Details: 24 h, 10 µM; inhibitor

C=C1C(=O)O[C@@H]2[C@H]3O[C@]3(C)CC/C=C(\C)CC[C@@H]12 [Parthenolide]
229E Inhibition rate: 24.7

Source: article PMC12431657, “Discovery and mechanistic insights of dibenzoylmethane as a broad spectrum inhibitor of coronavirus” (PLOS Pathogens, 2025)
